In PubChem BioAssay one finds z-score and composite z-score data, which are given here for 8 compounds.

A short description of test [1]: compound effects on lung adenocarcinoma cell viability – A549, calcein-AM fluorescence, 48 h, basal, profiling panel (AID 1162). Note: test concentration not given here. The note with it: higher = more signal.
Test [2] can be described thus: compound effects on differentiated 3T3-L1 adipocyte viability – cell-based, 3T3-L1 adipocytes, calcein-AM fluorescence, 48 h, basal, profiling panel (AID 1163). Note: test concentration not given here. To be noted: 3T3-L1 adipocytes viability, higher = more signal.
The nature of test [3]: compound effects on hepatocellular carcinoma cell viability – HepG2, calcein-AM fluorescence, 48 h, basal, profiling panel (AID 1164). Note: test concentration not given here. To be noted: higher = more signal.
Test [4] in a line: compound effects on multiple myeloma cell viability – MM1S, calcein-AM fluorescence, 48 h, basal, profiling panel (AID 1165).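 Note: viability of MM1S multiple myeloma cells under basal unstimulated conditions; test concentration not given here.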 To be noted: higher = more signal.
A short description of test [5]: calcein-AM signal in unstimulated myeloma cells – cell-based, calcein-AM fluorescence, 48 h, PK04 Diversity Set, profiling panel (AID 1166).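 Note: cells grown under basal conditions without added stimulus; test concentration not given here.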 To be noted: RPMI8226 myeloma viability, higher = more signal.
Test [6] in a line: JC-1 mitochondrial signal, unstimulated HepG2 cells – cell-based, JC-1 fluorescence, 24 h, 100 nL compound, profiling panel (AID 1167). Note: test concentration not given here. The note with it: HepG2 mitochondrial potential, higher = more signal.
Test [7] can be described thus: JC-1 mitochondrial signal, unstimulated adipocytes – cell-based, JC-1 fluorescence, 3T3-L1 adipocytes, 24 h, 100 nL compound, profiling panel (AID 1168). Note: test concentration not given here. To be noted: JC-1 mitochondrial fluorescence, higher = more signal, called active from +8 up or from −8 down.
Test [8] can be described thus: JC-1 mitochondrial signal, unstimulated myeloma cells – cell-based, JC-1 fluorescence, RPMI8226, 24 h, 100 nL compound, profiling panel (AID 1169). Note: test concentration not given here. The note with it: JC-1 mitochondrial potential fluorescence, higher = more signal.
The nature of test [9]: JC-1 mitochondrial signal, unstimulated MM1S myeloma – cell-based, JC-1 fluorescence, 24 h, 100 nL compound, profiling panel (AID 1170). Note: test concentration not given here. The note with it: MM1S mitochondrial potential, higher = more signal.
Test [10] can be described thus: resazurin metabolic signal in A549 cells – cell-based, resazurin fluorescence, 24 h, PK04 Diversity Set, profiling panel (AID 1171). Note: test concentration not given here. To be noted: A549 viability, higher = more signal, called active from +8 up or from −8 down. (The colour change of resazurin is a common sign of viable cells or microbes.)
Test [11] can be described thus: resazurin metabolic signal in HepG2 cells – cell-based, resazurin fluorescence, 24 h, PK04 Diversity Set, profiling panel (AID 1172). Note: test concentration not given here. To be noted: HepG2 viability, higher = more signal.
Test [12] is described as follows: budding yeast growth changes without added modifier – OD600, strain BY4716, 24 h, basal condition, primary screen (AID 1173). The note with it: S. cerevisiae BY4716 growth, OD600, 24 h; higher = more signal, called active from +8 up or from −8 down.
Test [13] can be described thus: viability profiling in MM1S myeloma cells – cell-based, resazurin fluorescence, basal, 24 h, PK04 Diversity Set, profiling panel (AID 1174). Note: test concentration not given here. The note with it: higher = more signal, called active from +8 up or from −8 down.
For test [14], the target named is Dihydroorotate dehydrogenase (quinone), mitochondrial (Plasmodium falciparum (isolate 3D7)) (UniProt Q08210). The experiment in a line: inhibition of P. falciparum DHODH – biochemical, C-terminal His tag, absorbance 600 nm, primary screen (AID 1175).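 Note: recombinant parasite enzyme with a five histidine tag at its C terminus; test concentration not given here.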 To be noted: PfDHODH enzyme, DCIP absorbance 600 nm; higher = more signal, called active from +8 up or from −8 down.

Test [15] in a line: inhibition of PAO1 biofilm formation – strain PAO1, LB-PBS medium, absorbance 600 nm, primary screen (AID 1176). Note: test concentration not given here. The note with it: P. aeruginosa PAO1 growth/biofilm, A600, 12 h; higher = more signal.
Test [16] can be described thus: growth modulation of vineyard yeast isolate – strain RM11-1a, OD600, basal, 24 h, primary screen (AID 1177).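 Note: cultures grown under basal conditions with no added stressor; test concentration not given here.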 To be noted: S. cerevisiae RM11-1a growth, OD600, 24 h; higher = more signal, called active from +8 up or from −8 down.
Test [17] is described as follows: growth of efflux-deficient E. coli DRC39 – strain DRC39, OD650, 24 h, E. coli filamentation inducers, primary screen (AID 1178).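 Note: growth measured as culture turbidity by optical density at 650 nm; test concentration not given here.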 To be noted: E. coli DRC39 acrAB, higher = more signal, called active from +8 up or from −8 down.
The nature of test [18]: growth of efflux-deficient E. coli DRC39 – strain DRC39, OD650, 48 h, E. coli filamentation inducers, primary screen (AID 1179).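 Note: screen aims at cell division blockers that make cells filament.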 The note with it: E. coli DRC39 delta-acrAB growth, higher = more signal, called active from +8 up or from −8 down.
Test [19] is described as follows: viability profiling in RPMI8226 myeloma cells – cell-based, resazurin fluorescence, basal, 24 h, PK04 Diversity Set, profiling panel (AID 1180).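 Note: RPMI8826 multiple myeloma cell line at 5000 cells per well; test concentration not given here.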 To be noted: higher = more signal.
Test [20] deals with E3 ubiquitin-protein ligase XIAP (Homo sapiens) (UniProt P98170). The experiment in a line: small molecules binding XIAP protein – biophysical, small-molecule microarray, fluorescence 635 nm, primary screen (AID 1181).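 Note: score merges 667 nm emission and signal to noise over triplicate slides.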 The note with it: higher = more signal.

Calls of active or inactive are those of the source. Unless noted, the rule behind the calls is not given here.

Dihydroorotate dehydrogenase (quinone), mitochondrial (Plasmodium falciparum (isolate 3D7)), sequence (Q08210 whole entry, looked up): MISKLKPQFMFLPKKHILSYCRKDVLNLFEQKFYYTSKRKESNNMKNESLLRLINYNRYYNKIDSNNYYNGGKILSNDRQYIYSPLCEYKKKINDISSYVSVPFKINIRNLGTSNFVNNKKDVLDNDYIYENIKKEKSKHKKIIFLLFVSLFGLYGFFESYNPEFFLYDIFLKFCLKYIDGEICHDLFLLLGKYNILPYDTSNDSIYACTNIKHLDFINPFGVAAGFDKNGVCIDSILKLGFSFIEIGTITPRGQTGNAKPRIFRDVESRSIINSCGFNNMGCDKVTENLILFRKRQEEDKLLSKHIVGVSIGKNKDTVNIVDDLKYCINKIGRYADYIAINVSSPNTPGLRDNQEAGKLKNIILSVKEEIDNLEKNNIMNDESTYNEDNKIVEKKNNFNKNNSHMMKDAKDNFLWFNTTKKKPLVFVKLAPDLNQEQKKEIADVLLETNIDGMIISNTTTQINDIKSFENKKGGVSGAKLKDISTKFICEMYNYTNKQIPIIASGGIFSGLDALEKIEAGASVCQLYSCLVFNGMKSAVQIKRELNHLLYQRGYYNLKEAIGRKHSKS
E3 ubiquitin-protein ligase XIAP (Homo sapiens), sequence (P98170 whole entry, looked up): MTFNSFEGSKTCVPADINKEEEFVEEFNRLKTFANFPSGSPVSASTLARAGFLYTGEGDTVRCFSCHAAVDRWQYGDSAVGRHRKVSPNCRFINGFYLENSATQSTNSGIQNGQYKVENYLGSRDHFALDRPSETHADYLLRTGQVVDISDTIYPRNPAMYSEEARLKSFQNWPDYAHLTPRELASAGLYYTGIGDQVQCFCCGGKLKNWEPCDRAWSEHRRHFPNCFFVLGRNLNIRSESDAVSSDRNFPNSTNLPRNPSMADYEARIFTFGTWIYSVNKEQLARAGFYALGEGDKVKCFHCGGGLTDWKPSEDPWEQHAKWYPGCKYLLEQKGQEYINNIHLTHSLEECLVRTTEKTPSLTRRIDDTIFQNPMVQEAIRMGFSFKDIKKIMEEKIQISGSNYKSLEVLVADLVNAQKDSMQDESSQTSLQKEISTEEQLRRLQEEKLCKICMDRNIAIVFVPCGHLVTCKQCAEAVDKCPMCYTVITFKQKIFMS

Consider `OCCCC1=CC(c2ccc(CN3CCCC3)cc2)N(Cc2sc3ccccc3c2Cl)CC1` (stereo not given), for which the z-score in test [1] was 0.48; in [2], -0.301; in test [3], 0.212; in test [4] it was -3.45; in test [5], -3.64; in test [6], 3.4. Moreover, the z-score was 0.0544 (inactive) in [7]; -0.252 in test [8]; -0.356 in [9]; 0.341 (inactive) in test [10]; -0.516 in test [11]; -7.47 (inactive) in [12]. The z-score in [13] is -0.846 (inactive); in [15], 0.367 (inactive); in test [16], 0.922 (inactive); in test [17] it was -0.365 (inactive); in test [18], -1.05 (inactive); in [19], 0.234. The composite z-score in [14] was 0.721 (inactive); in [20] it was 0.0623.
Regarding `COCCOC(=O)N1C(=O)[C@@]2(c3cc(C#Cc4ccc(OC)cc4)ccc31)[C@H](c1ccc(O)cc1)N1[C@H](c3ccccc3)[C@H](c3ccccc3)OC(=O)[C@H]1[C@@H]2C(=O)N1CCCCCCC1`, the z-score is 0.403 in test [1]; 0.703 in test [2]; -0.261 in [3]; -1.08 in test [4]; -1.29 in [5]; -0.902 in test [6]. Besides, the z-score in [7] is 1.18 (inactive); in [8], -0.464; in test [9], -0.414; in test [10] it was -0.0155 (inactive); in test [11] it was -0.113; in test [12] it was 0.603 (inactive). Besides, the z-score in test [13] is -0.431 (inactive); in test [15], 0.213 (inactive); in [16] it was 0.266 (inactive); in test [17], -0.551 (inactive); in [18] it was -0.341 (inactive); in test [19], -0.332. The figures for the composite z-score in test [14] and in [20] were -0.15 (inactive) and -0.158, respectively.
For the compound `O=C1O[C@H](c2ccccc2)[C@H](c2ccccc2)N2[C@H]1[C@@H](C(=O)Nc1nc3ccccc3s1)[C@]1(C(=O)Nc3ccccc31)[C@H]2c1ccc(OCCO)cc1`, the z-score in [1] is -0.52; in test [2] it was 0.0354; in test [3], 0.349; in [4] it was -1.68; in test [5] it was -1.35; in [6] it was -1.99. In addition, the z-score is 3.24 (inactive) in test [7]; -1.07 in test [8]; -1.83 in test [9]; 0.0237 (inactive) in test [10]; 0.0114 in [11]; 0.445 (inactive) in test [12]. For the same compound, the z-score in test [13] is -1.08 (inactive); in test [15], 3.02 (inactive); in test [16], 1.68 (inactive); in [17], -0.476 (inactive); in test [18] it was 0.282 (inactive); in [19], -2.02. Also, the composite z-score in test [14] is -1.8 (inactive); in test [20], -0.356.
`COCC1=C2[C@@H](CCc3ccccc3)OB(O)C[C@@H]2[C@@H]2C(=O)C=CC(=O)[C@@H]2C1`: the z-score in test [1] is 0.144; in test [2], -0.147; in [3], -0.165; in [4], -3.4; in test [5], -3.63; in test [6] it was -3.14. In addition, the z-score in test [7] was -2.12 (inactive); in [8], -0.654; in test [9], -2.55; in [10], -0.648 (inactive); in test [11], -1.15; in test [12] it was -5.61 (inactive). Moreover, the z-score in test [13] was -0.997 (inactive); in test [15], 0.106 (inactive); in test [16] it was -0.143 (inactive); in [17], -0.244 (inactive); in [18] it was 0.0271 (inactive); in [19], -0.878. The composite z-score is -4.14 (inactive) in test [14] and 0.906 in [20].
As to `C=CCOC(=O)[C@H]1[C@@H]2C(=O)O[C@@H](c3ccccc3)[C@@H](c3ccccc3)N2[C@@H](c2ccc(OCCOC(=O)[C@@H]3C[C@@H]4C(=O)N[C@@H](CCCCNC(C)=O)C(=O)N4[C@@H]3c3ccc(O)cc3)cc2)[C@]12C(=O)Nc1ccc(I)cc12`, the z-score was -0.34 in [1]; 0.522 in test [2]; -0.786 in [3]; -1.6 in test [4]; -0.957 in [5]; -1.03 in [6]. The z-score in test [7] is 2.24 (inactive); in test [8], -0.744; in test [9], -0.888; in [10], -0.389 (inactive); in test [11], -0.634; in test [12] it was 1.46 (inactive). Moreover, the z-score in test [13] is -1.77 (inactive); in test [15], 1.55 (inactive); in [16], 0.925 (inactive); in test [17] it was -0.508 (inactive); in test [18], -1.25 (inactive); in test [19], -0.533. In addition, the composite z-score in test [14] is 0.158 (inactive); in [20], 0.026.
`CCCCCCc1nc(-c2cc(C)c(OC)c(C)c2)c(C)c2c1[Si](C(C)C)(C(C)C)OC2`: the z-score in test [1] was -0.499; in [2] it was 1.66; in test [3] it was -0.289; in test [4], -2.84; in test [5] it was -1.44; in [6], 0.797. Also, the z-score in test [7] was 0.354 (inactive); in [8], -0.18; in [9], -1.6; in test [10] it was 0.197 (inactive); in [11], -0.52; in test [12], -0.214 (inactive). Further, the z-score in test [13] is 0.899 (inactive); in test [15], 0.374 (inactive); in [16] it was -0.199 (inactive); in test [17], 0.326 (inactive); in [18], -0.461 (inactive); in test [19], 0.736. In addition, the composite z-score was -2.86 (inactive) in [14] and -0.0994 in test [20].
With `C=CCOC(=O)[C@H]1[C@@H]2C(=O)O[C@@H](c3ccccc3)[C@@H](c3ccccc3)N2[C@@H](c2ccc(OCCOC(=O)[C@@H]3C[C@@H]4C(=O)N[C@@H](CCCCN(C)C)C(=O)N4[C@@H]3c3ccc(O)cc3)cc2)[C@]12C(=O)Nc1ccccc12`, the z-score was -0.0988 in [1]; 0.887 in [2]; 0.52 in test [3]; -0.305 in test [4]; -0.0297 in test [5]; -2.38 in test [6]. Moreover, the z-score in test [7] was 0.0411 (inactive); in test [8], -0.473; in test [9], -0.92; in test [10], 0.23 (inactive); in test [11], -2.65; in [12], -1.48 (inactive). Further, the z-score was 0.0862 (inactive) in test [13]; 1.07 (inactive) in test [15]; 0.0694 (inactive) in test [16]; -1.05 (inactive) in test [17]; -0.628 (inactive) in test [18]; 0.313 in [19]. Besides, the composite z-score was -1.52 (inactive) in test [14] and -0.0172 in test [20].
As to `C=C(C(=O)CC[C@@H](OC(C)=O)c1ccc(CO)o1)C(C)C`, the z-score is -0.306 in test [1]; -0.317 in [2]; -0.261 in test [3]; -1.39 in test [4]; -0.812 in test [5]; -1.5 in test [6]. For the same compound, the z-score in test [7] is 0.241 (inactive); in [8], 0.544; in [9] it was -0.591; in test [10] it was 0.246 (inactive); in test [11] it was -0.192; in [12], -0.788 (inactive). Further, the z-score in [13] is 0.0874 (inactive); in [15], 2.05 (inactive); in [16] it was -0.396 (inactive); in test [17] it was -0.351 (inactive); in [18], -0.374 (inactive); in test [19], 0.0268. Also, the composite z-score is -1.75 (inactive) in test [14] and 0.68 in [20].
